# An excerpt weighted towards active compounds, which were near 7.1% of everything screened.
# ATXN2 expr inh – reduces ATXN2 reporter expression in HEK-293 cells. HEK-293 ATXN2-luciferase reporter, luminescence, 24 h. Potency, µM (series often up to 57 µM), inactives show at the top dose activity change, negative = inhibition, actives largely listed as inhibitors. 0.72% of 360,000 active. AID 1745845; also: potency is read from the fitted curve at half-maximal effect; % is scaled to controls: 0 for no effect and ±100 for the full control effect; nearly all actives have a fitted effect of over 55% in size
#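 qHTS (up to 57 uM final) was run with 24 h compound exposure of reporter cells at 37 °C. Each well was multiplexed: SteadyGlo luminescence measured ATXN2-luciferase expression after a fluorogenic Gly-Phe-AFC viability readout (25 uM final).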
# MCF10A rerep – inducers of DNA re-replication in MCF 10A breast cells; MCF 10A DNA re-replication, Hoechst nuclear intensity, 48 h; Potency, µM (top dose mostly 46.1 µM), inactives show at the highest dose activity, positive = re-replication, actives largely listed as activators; 2.9% of 350,000 active; also: potency is read from the fitted curve at half-maximal effect; % of control where 0% means no effect; nearly all actives have a fitted effect of over 50% in size
# ATXN viability – reduces viability in counter-screen for ATXN expression inhibitors; AID 651635; S2 cells (HEK-293 line with an ATXN2-luciferase reporter) viability, CellTiter-Fluor protease fluorescence, 24 h; Potency, µM (series often up to 56.7 µM), most hits filed as cytotoxic; 0.49% of 400,000 active; also: potency is read from the fitted curve at half-maximal effect; nearly all actives have a fitted effect of over 40% in size
# SW480 rereplic – DNA re-replication induction in SW480 cells | Potency, µM (series often up to 46.1 µM), inactives show at the highest dose re-replication activation, hits mostly activators | AID 624297 | 1.8% of 340,000 active | SW480 DNA re-replication, Hoechst DNA content imaging, 48 h; also: potency is read from the fitted curve at half-maximal effect; % of control where 0% means no effect; nearly all actives have a fitted effect of over 55% in size
#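 Quantitative HTS format with DMSO vehicle controls; 48 hr drug incubation at 37 C, then 40 min Hoechst staining and scanning imager measurement at 405 nm excitation.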
# PINK1 modulator – changes PINK1 expression; PINK1 immunofluorescence, high-content cytometry, 24 h; Potency, µM (titrated, usually from 76.6 µM), for the others: top-dose activation (PINK1 increase), most hits filed as activators; 0.2% of 410,000 active; AID 624263; active = well fitted activation curve with a large enough effect; inconclusive = small, poorly fitted or top-dose-only effect; cell line not stated here; also: potency is read from the fitted curve at half-maximal effect; % of control where 0% means no effect; nearly all actives have a fitted effect of over 65% in size
#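 Stable cell line treated 24 h with compounds at 5 concentrations (CCCP controls), then fixed and immunostained for PINK1 plus nuclear and cell stains; PINK1 immunofluorescence quantified by laser-scanning microplate cytometry.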
# IL1B secr inh – inflammasome signaling inhibition, IL-1 beta readout | activity change, % at 57.5 µM | 4.7% of 360,000 active | THP-1 LPS/ATP IL-1B secretion, AlphaLISA, 16 h; stronger effect = lower value; in the data active = activity change below about -50%; inconclusive = mostly about -30% to -49%; also: % is scaled to controls: 0 for no effect and ±100 for the full control effect
#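 THP-1 cells pretreated 1 hr with compounds (up to 57.5 uM final), then stimulated with LPS (250 ng/mL final) plus ATP (1.25 mM final); secreted IL-1B measured by AlphaLISA after 16 hr, decreased signal indicating inhibition.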
# Starred values were filed as active, the others as inactive; i = inactive; u = inconclusive; x = not tested or not shown; [ ] = remark or other dose. Unless noted, calls follow the shape of the dose curve; as a rule, active = well fitted curve in the direction sought with a large enough effect; inconclusive = small, poorly fitted or top-dose-only effect, or another doubt; inactive = no such curve, though single readings can be large; an effect the other way counts as inactive or inconclusive.
SMILES,ATXN2 expr inh,MCF10A rerep,ATXN viability,SW480 rereplic,PINK1 modulator,IL1B secr inh
Cn1c(C(=O)OC(C(=O)NCC2CCCO2)c2cccnc2)cc2sccc21 (centres undefined),x,u,i,1.3µM*,0%,-18
COc1ccc(-c2sc3cc4c(cc3c2-c2ccc(OCCN3CCOCC3)cc2)OCO4)cc1,-3%,u,i,16%,-1%,18
Cc1ccc2nc(NC(=O)c3ccc(S(=O)(=O)N4CCCc5ccccc54)cc3)sc2c1,-19%,16µM*,i,u,7%,5
COc1cc(Br)cc(/C=C/c2ccc3cccc(O)c3n2)c1O,x,16µM*,u,34%,8%,-6
CN(CC(=O)Nc1ccc(Cl)c(Cl)c1)Cc1nnc(-c2ccc(F)cc2)o1,-14%,-1%,i,0%,5%,-58*
Cc1ccc(S(=O)(=O)Nc2ccc(C(=O)Nc3ccncc3)cc2)cc1,5%,15%,i,3.3µM*,3%,8
O=C(Nc1ccc(F)cc1)N1CCC(c2nc3c(nnn3Cc3ccccc3Cl)c(=O)[nH]2)CC1,-9%,1%,i,4%,1%,-74*
Cc1ccc(C)c(N2CCN(C(=O)c3ccc4nsnc4c3)CC2)c1,-35%,u,i,21µM*,3%,u
c1ccc(-c2nnc(N3CCN(c4ccccn4)CC3)c3ccccc23)cc1,-26%,u,i,2%,-4%,-73*
Cc1csc2c(N3CCN(C(=O)Nc4ccc(OC(F)(F)F)cc4)CC3)ncnc12,-28%,u,i,-8%,1%,-70*
COc1cc(/C=C2\SC(=S)N(CCC(=O)Nc3cccc(O)c3)C2=O)cc(OC)c1OC,-25%,u,u,-3%,5%,-98*
CCCCCCc1cc2cc(S(=O)(=O)c3ccc(Cl)cc3)c(=O)oc2cc1O,u,u,x,21µM*,u,-7
Cc1ccc(NC(=O)C2(c3ccccc3)CC2(Cl)Cl)cc1C (centres undefined),40%,21µM*,i,4%,u,-10
Cc1cc(C)cc(NC(=O)N2CCC3(CC2)Oc2ccccc2C(=O)N3Cc2ccccc2F)c1,x,x,x,x,0%,x
CCCOc1ccc(C2C3=C(Nc4nc(N)[nH]c(=O)c42)c2ccccc2C3=O)cc1 (centres undefined),x,3%,u,-13%,1%,-55*
COCCCNc1nc(NCc2ccccc2OC)c2cnn(C)c2n1,-13%,x,i,x,4%,x
O=C(O)C1=CC(O)C(O)[C@H](O)C1 (some centres undefined),1%,x,x,x,x,x
COc1ccc(OCCC(=O)OCC(=O)Nc2ccc(S(=O)(=O)N3CCOCC3)cc2)cc1,4%,1%,i,-4%,-3%,-65*
Cc1cccc(NC(=O)CSc2nc3ccc(NC(=O)COc4ccc(Cl)cc4)cc3s2)c1,u,x,u,x,4%,x
COc1ccccc1-c1cc(C(F)(F)F)nc(S(C)(=O)=O)n1,u,4.1µM*,32µM*,u,-5%,-109*
CC(NCCCOc1cccc2ccccc12)c1ccccc1 (centres undefined),x,u,u,11%,-2%,-74*
Cc1c(CN(C)C)c2c(n1C)C(=O)c1ccc(Br)cc1-2,u,27%,i,u,1%[38.3 µM],x
O=c1c2ccccc2oc2cc(-c3ccc4[nH]ccc4c3)ccc12,75%,u,u,4.1µM*,8%,35
Cc1ccc(C(=O)NN(C)c2nc3ccccc3nc2C(F)(F)F)cc1,-20%,4.6µM*,u,13µM*,10%,58
O=c1c2ccccc2nc(/C=C/c2c[nH]c3ccccc23)n1CCO,68%,u,x,16%,-4%,-92*
SMILES,ATXN2 expr inh,MCF10A rerep,ATXN viability,SW480 rereplic,PINK1 modulator,IL1B secr inh
CN(C)c1ccc(/C=C2\c3ccccc3-c3ccc(N(C)C)cc32)cc1,x,x,x,x,2%,x
CCCCN(Cc1cccs1)S(=O)(=O)c1cc(-c2cc(C)no2)ccc1C,x,x,x,x,2%,x
CCCN(CCC)c1cc(C)nc2nc(-c3ccc(Cl)cc3)nn12,7%,x,i,x,0%,x
COc1cccc(-c2ccc3c(N)c(C(=O)Nc4ccccc4C)sc3n2)c1,u,x,x,x,0%,x
CC(=NNC(=S)N1CCCCCC1)c1cccc2cccnc12,u,6.5µM*,u,u,-1%,-101*
CCN1CCN(Cc2c(O)ccc3c2O/C(=C\C=C\c2ccccc2)C3=O)CC1,u,u,i,u,8%,-100*
CCOCCCNC(=O)c1ccc2c(c1)ncn2C1CCCC1,24%,0%,i,-4%,0%[38.3 µM],9
COc1ccc(NC(=S)N2CCN(C(c3ccccc3)c3ccccc3)CC2)c(OC)c1,-48%,20%,i,3%,0%,-59*
CCOC(=O)C1CCCN(C(=O)c2ccccc2SCCOC)C1 (centres undefined),-3%,21µM*,i,u,0%[38.3 µM],5
CCOC(=O)c1ccc(NC(=O)CSc2nccn2-c2ccc(OCC)cc2)cc1,-7%,x,i,x,6%,x
O=C1c2cccc3cc([N+](=O)[O-])cc(c23)C(=O)N1/N=C/c1ccc(O)cc1O,-32%,18%,i,13µM*,4%,-96*
CC(C)C(=O)N1CCN(c2ccc(NC(=O)c3cccs3)cc2)CC1,13%,2%,i,2%,-2%,u
CC(C)COc1ccc(C(=O)N(CC(=O)Nc2ccccc2C(F)(F)F)Cc2ccco2)cc1,-19%,u,i,3%,4%,-72*
COc1ccc(C=O)cc1COc1ccc([N+](=O)[O-])c(C)c1,6%,u,i,15µM*,8%,15
O=C(Nc1nc2cccc(-c3ccc(CN4CCS(=O)(=O)CC4)cc3)n2n1)C1CC1,292%,x,x,x,x,x
CC(NC(=O)CN(C)CC(=O)Nc1ccc(Cl)c(C(F)(F)F)c1)c1ccccc1 (centres undefined),-18%,u,u,7%,-7%,-16
CCN(CC)c1ccc2nc3ccccc3[n+](CC)c2c1,u,12µM*,8.9µM*,3.7µM*,4%,-101*
Cc1ccccc1NC(=O)/C=C/c1cccc(C(F)(F)F)c1,16%,-2%,i,2%,10%[38.3 µM],-57*
O=C(Cn1c(=O)oc2ccccc21)NCc1ccccc1Cl,x,x,x,x,-1%,x
COC(=O)c1ccccc1NC(=O)Cn1c(=O)n(-c2ccc(C)cc2)c(=O)c2ccccc21,x,x,x,x,6%,x
